# Data from PubChem BioAssay AID743279 (National Center for Advancing Translational Sciences (NCATS), 2014).
# Out of some 360,000 compounds screened, about 17,000 (4.7%) were called active. About 5% were inconclusive and are not listed. Rule as the data show it: active = activity change below about -50%; inconclusive = mostly about -30% to -49%; inactive = weaker than that. The list comes from a sample in which actives are over-represented; it also holds similar structures and randomly drawn compounds.
# Test: qHTS for Inhibitors of Inflammasome Signaling: IL-1-beta AlphaLISA Primary Screen
# Conditions: THP-1 LPS/ATP IL-1B secretion, 16 h; at 57.5 µM, hits give low values
# Procedure, shortened: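 Secreted IL-1B measured by AlphaLISA bead assay after 16 h compound exposure of THP-1 cells; compounds (final up to 57.5 uM) added 1 h before LPS (250 ng/mL) and ATP (1.25 mM) stimulation; lower signal means less secretion.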
# % is scaled to controls: 0 for no effect and ±100 for the full control effect.
row,SMILES,activity change
1,CCc1nc(C)cn1S(=O)(=O)c1cc(OC)c(C)cc1C,30.3% (inactive)
2,Clc1ccc(-n2nnnc2-c2cnc(-c3ccccn3)nc2-c2cccs2)cc1,-21.9% (inactive)
3,Cc1ccc(C(=O)OCC(=O)NC2CCCCCCC2)cc1C,8.07% (inactive)
4,CCOC(=O)C1=CC[C@@H](c2ccncc2)N(S(=O)(=O)c2ccc(C)cc2)C1,57.8% (inactive)
5,CCOC(=O)c1ccc(COC(=O)CCc2nc(-c3ccccc3)c(-c3ccccc3)o2)cc1,31.5% (inactive)
6,CN(C)C(=O)c1coc2nc3ccccc3nc12,25.5% (inactive)
7,COc1ccc(CNC(=O)c2ccc(-c3cccnc3)c3ccoc23)cc1OC,-14.6% (inactive)
8,CCCCOC(=O)NCN1C(=O)C2C3C=CC(C3)C2C1=O (stereo unspecified),26.4% (inactive)
9,CCc1cc2c(N3CCN(c4nnc(CC)s4)CC3)ncnc2s1,-71.6% (active)
10,CCCN(CC(=O)Nc1ccccc1C)C(=O)c1ccc(OCC(=O)N2CCOCC2)c(OCC)c1,-6.14% (inactive)
11,O=C(N/N=C\c1cc2c(cc1Cl)OCO2)c1ccc(Br)s1,7.39% (inactive)
12,O=C(c1ccc(CSc2ccccc2)cc1)N1CCCCCC1,-19.7% (inactive)
13,CCCCCCCCCCCCCCCC(=O)OC/C=C(C)/C=C/C=C(C)/C=C/C1=C(C)CCCC1(C)C,-8.52% (inactive)
14,O=C(NCC1CCN(Cc2ccccc2Cl)CC1)Nc1cccc(Cl)c1,-75% (active)
15,Nc1nc2ncccn2c1-c1ccccc1,18.6% (inactive)
16,CC/C(=C\c1ccc(Cl)cc1)c1ccncc1,3.7% (inactive)
17,CC(C)C1C(=O)N(Cc2cn(CCC3OCCO3)nn2)CCS(=O)(=O)N1Cc1ccc(-c2ccccc2C(F)(F)F)cc1 (stereo unspecified),-17.2% (inactive)
18,O=Nc1c(O)cc(O)c2ccccc12,-2.52% (inactive)
19,Cc1cccc(N(C(=O)c2sc(C)nc2C)C(C(=O)NCC2CCCO2)c2ccccc2)c1 (stereo unspecified),17.8% (inactive)
20,CCOc1ccccc1N1CCN(C(=O)COc2ccc3c(C)cc(=O)oc3c2)CC1,23% (inactive)
21,CCOC(=O)/C(=N\Nc1cc(Cl)ccc1Cl)N1CCN(C)CC1,19% (inactive)
22,O=C(CSc1cccc2cccnc12)N/N=C/c1cccnc1,-96.5% (active)
23,Oc1ccc(-c2nnc(Nc3ccccc3)c3ccccc23)cc1,13.6% (inactive)

row,SMILES,activity change
1,Cc1ccc(NS(=O)(=O)c2cc3c(cc2C)NC(=O)CO3)cc1,-0.465% (inactive)
2,CCCCOc1ccc(Cl)cc1CSc1nncn1N,-10.2% (inactive)
3,O=C(Nc1cccc(NC(=O)c2cccc(F)c2)c1)c1ccccc1,15.3% (inactive)
4,COc1ccc(S(=O)(=O)N2CCN(C(=S)NCC3CCCO3)CC2)cc1OC (stereo unspecified),41.3% (inactive)
5,CC1=C/C(=N\OS(=O)(=O)c2ccccc2)C=CC1=O,-100% (active)
6,Cc1ccc2c(N)c(C(=O)c3ccccc3)sc2n1,-69.1% (active)
7,CSCCC(NC(=O)C1CCC(C)CC1)C(=O)NCc1ccco1 (stereo unspecified),-25.5% (inactive)
8,CCCCn1nnnc1C1(C)CCC(=O)N1Cc1ccc(OC)c(OC)c1 (stereo unspecified),0% (inactive)
9,C/C(CC(=O)Nc1ccc(Cl)cc1)=N\NC(=O)C(=O)NCCO,11.5% (inactive)
10,O=C(/C=C(O)/C=C/c1ccc(O)cc1)/C=C/c1ccc(O)cc1,-22.4% (inactive)
11,Cc1nc(C(F)(F)F)ccc1C(=O)N1CCC1(C)C(=O)NS(=O)(=O)c1ccc(F)cc1F (stereo unspecified),20.5% (inactive)
12,Cc1ccc(S(=O)(=O)NNC(=O)/C=C/c2cccc(F)c2)cc1,-11.4% (inactive)
13,Cc1cc([N+](=O)[O-])ccc1NS(=O)(=O)c1ccccc1,26.9% (inactive)
14,CN(C(=O)CCN1C(=O)/C(=C/c2ccccc2F)SC1=S)C1CCS(=O)(=O)C1 (stereo unspecified),-99.1% (active)
15,N#Cc1cccc(NC(=O)c2cc(C3CCCCN3C(=O)CCc3ccccc3)on2)c1 (stereo unspecified),-18% (inactive)
16,CC1CC(NC(=S)N(C)C)CC(C)(C)C1 (stereo unspecified),31.1% (inactive)
17,S=C(NN=C1CCN(Cc2ccccc2)CC1)NC1CCCCC1,0% (inactive)
18,CC12c3ccccc3C(c3ccccc31)C1C(=O)N(Cc3cccnc3)C(=O)C12 (stereo unspecified),-50.6% (active)
19,O=C(O)c1ccccc1N=N/C(=N/Nc1cc(S(=O)(=O)O)ccc1O)c1ccccc1,-57.4% (active)
20,CCCNC(=O)CSc1nc(Cc2ccccc2)nc2ccccc12,-58.7% (active)
21,CCOC(=O)N1CCN(C(c2ccnc3ccccc23)c2nnnn2-c2c(C)cccc2C)CC1 (stereo unspecified),-14.1% (inactive)
22,Cc1nc(-c2ccccc2)sc1C(=O)/C=C/c1ccccc1,-84.3% (active)
23,CCOC(=O)c1c(C)nc2c(c1C)c(=O)oc1ccccc12,7% (inactive)

row,SMILES,activity change
1,CC(C)OCCCNC(=O)CN1C(=O)/C(=C/c2ccccc2F)Oc2ccccc21,14.1% (inactive)
2,Cc1[nH]c(=O)c(C(=O)/C=C/c2ccccc2)c2c1CCCC2,-98.3% (active)
3,CC1(C(=O)Nc2cccc(Oc3ccccc3)c2)CCN1Cc1ccccc1Cl (stereo unspecified),-0.171% (inactive)
4,Cc1ccccc1NC(=O)CSc1nc2ccc(Nc3nc(N4CCOCC4)nc(N4CCOCC4)n3)cc2s1,0% (inactive)
5,Nc1ncnc2c1ncn2[C@@H]1O[C@H](C(=O)N2CCSC2)[C@@H](O)[C@H]1O,3.32% (inactive)
6,COc1cc2c(cc1OC)CN(CC(=O)Nc1ccc(F)cc1)CC2,14% (inactive)
7,N#CC1=C(N)OC2=C(C(=O)CCC2)C1C1CC=CCC1 (stereo unspecified),0.456% (inactive)
8,O=C(/C=C/c1ccc(F)cc1)NC(=S)NNC(=O)c1cccnc1,20.7% (inactive)
9,CCCCCCCCOC1OC(CO)C(O)C(O)C1NC(C)=O (stereo unspecified),48.8% (inactive)
10,COCCNc1ncnc2c1ncn2[C@H]1CN(Cc2ccc(OC)cc2)C[C@@H](CO)O1,-0.989% (inactive)
11,Cn1nc(C(F)(F)F)c(C(=O)Nc2cccc(C(F)(F)F)c2)c1SCc1ccc(Cl)cc1,-81.8% (active)
12,CC1CN(Cc2ccccc2)C(=S)NC1=O (stereo unspecified),5.57% (inactive)
13,CCCc1[nH]nc2c1C(c1ccc(OC)c(Cn3nc(C)c(Br)c3C)c1)C(C#N)=C(N)O2 (stereo unspecified),-67% (active)
14,O=C(Nc1ccccc1C(=O)N1CCOCC1)c1ccc(Cl)cc1,12.7% (inactive)
15,Cc1ccc(Cc2c(C)nc3nc(SCC(=O)NCCN4CCOCC4)nn3c2C)cc1,7.76% (inactive)
16,COc1ccccc1NC(=O)Nc1nc(CC(=O)Nc2ccccc2F)cs1,-1.21% (inactive)
17,CCCNC(=O)C1(C)CCN(C(=O)c2cc(F)ccc2C)C1 (stereo unspecified),34.1% (inactive)
18,Cc1ccc(C(=O)N2CCC(n3nccc3NC(=O)Nc3cccc(F)c3)CC2)cn1,8.12% (inactive)
19,O=c1[nH]nc(SCCS(=O)(=O)c2ccc(F)cc2)n1-c1ccccc1C(F)(F)F,-96.7% (active)
20,COc1ccc(NC(=O)C[C@H]2C(=O)N(CCc3ccccc3)C[C@@H]2C)cc1,-9.78% (inactive)
21,CCCCC(O)C1=C[N+](=O)CC=C1 (stereo unspecified),-4.88% (inactive)
22,COc1ccc(Cl)cc1C=CC=Nc1ccc(S(N)(=O)=O)cc1,-101% (active)
23,COCCN(CCOC)S(=O)(=O)c1ccc(/C(O)=C(\C#N)c2nc3ccccc3[nH]2)cc1,-11.3% (inactive)

row,SMILES,activity change
1,CCOC(=O)N1CCN(C(=O)c2ccc(CN(c3ccc(C)c(C)c3)S(C)(=O)=O)cc2)CC1,1.54% (inactive)
2,CCCCN1C(=O)C(CC(=O)NCc2cccs2)CC(C(=O)N2CCOCC2)=C1C (stereo unspecified),34.2% (inactive)
3,CCc1ccc(C(=O)N2CCN(S(=O)(=O)c3sc(C(=O)O)c(C)c3C(=O)O)CC2)cc1,20.6% (inactive)
4,COc1ccc(NC(=O)C2Cc3c(-c4ccc(Cl)cc4)ccnc3O2)cc1 (stereo unspecified),-7.31% (inactive)
5,Cc1c(NC(=O)COC(=O)/C=C/c2cccc(F)c2)c(=O)n(-c2ccccc2)n1C,-1.18% (inactive)
6,COc1ccc(/C=C2/C(=O)N(c3ccccc3)N=C2C)c(OC)c1,-9.74% (inactive)
7,CS(=O)(=O)N1CCCCC1c1cc(C(=O)NCc2ccccc2)no1 (stereo unspecified),-18.8% (inactive)
8,COc1cccc(NC(=O)CN(C)C(=O)CSC(=S)N2CCCC2)c1,6.49% (inactive)
9,O=C(NCC1CCCO1)c1ccc2ccccc2n1 (stereo unspecified),3.35% (inactive)
10,O=C(COC(=O)c1ccccc1)c1ccc2c(c1)OCCO2,-8.63% (inactive)
11,CC(C)CCOc1ccc(C(=O)Nc2cc(S(=O)(=O)N3CCOCC3)ccc2N2CCOCC2)cc1,-18.6% (inactive)
12,CC(C)(C)NCc1cc(Br)ccc1OC1CCCC1,-13.9% (inactive)
13,O=C(Nc1ccc(C(=O)N2CCOCC2)cc1)Nc1cccc(C(F)(F)F)c1,-10.3% (inactive)
14,Cc1ccc2oc(=O)ccc2c1,12.6% (inactive)
15,CC(C)(C)NC(=O)CN(Cc1cccs1)C(=O)CNS(=O)(=O)c1ccccc1,-55.8% (active)
16,CCCC(=O)Nc1nc2ccc(NC(=O)c3c(F)c(F)c(OC)c(F)c3F)cc2s1,11.7% (inactive)
17,COc1ccc(C2NC(=O)c3ccccc3N2)cc1 (stereo unspecified),-24.2% (inactive)
18,Cc1nn(-c2ccccc2)c(C)c1/C=N/NC(=O)CSc1nc2ccccc2c(=O)n1-c1ccccc1,12% (inactive)
19,Cc1c(NC(=O)Nc2ccccc2Cl)sc(=S)n1C,-4.03% (inactive)
20,C[C@H](O)[C@@H]1C(=O)N2CCc3ccc(N4CCOCC4)cc3[C@@H]2C[C@@H]1N(C)C(=O)C(C)(C)C,0% (inactive)
21,CSCCC(NC(=O)COc1ccccc1)C(=O)N1CCN(c2cccc(C(F)(F)F)c2)CC1 (stereo unspecified),-61.8% (active)
22,O=C(Cc1cccc2ccccc12)NNC(=O)Nc1ccc(Cl)cc1,-50% (active)
